Measured values reported in PubChem BioAssay (NCATS).
Inconclusive results are not listed. Active and inactive are the calls of the source. Calls follow the shape of the dose curve; as a rule, active = well fitted curve in the direction sought with a large enough effect; inconclusive = small, poorly fitted or top-dose-only effect, or another doubt; inactive = no such curve, though single readings can be large; an effect the other way counts as inactive or inconclusive.

What was measured:
[1] = qHTS for Inhibitors of Plasmodium falciparum (DD2) proliferation (AID 504314);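 also: parasite DNA measured by SYBR Green fluorescence after red cell lysis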; conditions: P. falciparum Dd2 in erythrocytes, SYBR Green growth, 72 h; series mostly up to 1.12 µM
How it was run: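 Erythrocytes infected with P. falciparum (0.3% parasitemia, 2.5% hematocrit final) were incubated with compounds for 72 h at 37C, 5% CO2. Parasite DNA was detected by SYBR Green I fluorescence after saponin/Triton lysis, normalized to artemisinin (0.29 uM) and DMSO controls.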

[2] = qHTS for Inhibitors of Plasmodium falciparum (GB4) proliferation (AID 504315); also: nearly all actives have a fitted effect of over 50% in size; conditions: P. falciparum GB4 in erythrocytes, SYBR Green DNA, 72 h; series mostly up to 6.7 µM
How it was run: (§1)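 Erythrocytes infected with P. falciparum line (0.3% parasitemia, 2.5% hematocrit final) incubated with compounds 72 h at 37 °C, 5% CO2; SYBR Green lysis buffer added, fluorescence read next day. Normalized to 0.29 uM artemisinin and DMSO.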

[3] = qHTS for Inhibitors of Plasmodium falciparum (7G8) proliferation (AID 504316); also: nearly all actives have a fitted effect of over 65% in size; conditions: P. falciparum 7G8 in erythrocytes, SYBR Green DNA, 72 h; series mostly up to 6.7 µM
How it was run: as §1

[4] = qHTS for Inhibitors of Plasmodium falciparum (HB3) proliferation (AID 504318); also: nearly all actives have a fitted effect of over 60% in size; conditions: P. falciparum HB3 in erythrocytes, SYBR Green DNA, 72 h; series mostly up to 7.21 µM
How it was run: as §1

[5] = qHTS for Inhibitors of Plasmodium falciparum (CP250) proliferation (AID 504320); conditions: P. falciparum CP250 in erythrocytes, SYBR Green DNA, 72 h; series mostly up to 6.7 µM
How it was run: as §1

Measured: Potency

CCCCc1nc2c(c3c1C[C@H](C)OC3)CN(C(=O)N[C@@H](C)c1ccccc1)CC2
not listed: [5]
inactive: all other assays above

CCN(CC)CCCN1C=C2C(=O)C(C)(OC(=O)CCC(=O)OC)C(=O)C=C2C=C1C1CC1 (centres undefined)
inactive: all assays above

COC(=O)CCCC1=CC2=C(c3ccccc3)C(=O)C(C)(OC(=O)C3CCCC3)C(=O)C2=CN1C1CC1 (centres undefined)
inactive: all assays above

CC(C)CN1C=C2C(=O)C(C)(OC(=O)C3CCCC3)C(=O)C=C2C=C1c1ccsc1 (centres undefined)
inactive: all assays above

CCCCC1=CC2=CC(=O)C(C)(OC(=O)CC)C(=O)C2=CN1Cc1ccc(OC)cc1 (centres undefined)
inactive: all assays above

C=CCN1c2ccccc2[C@]23C[C@@H](C(=O)OC)N(C(=O)c4ccco4)C2=NC(C(=O)OC)=C(C(=O)OC)[C@H]13
inactive: all assays above

CCCCC1=CC2=CC(=O)C(C)(OC(=O)CC)C(=O)C2=CN1Cc1ccco1 (centres undefined)
inactive: all assays above

CC(C)CON=C1C[C@@H](O)[C@@H](O)[C@@H]2[C@H]3C(=O)N(c4cccc(Oc5ccccc5)c4)C(=O)[C@@H]3CC[C@H]12
inactive: all assays above

C[C@H]1Cc2c(-c3ccccc3)nc3c(c2CO1)CN(C(=O)C1CCCCC1)CC3
inactive: all assays above

CCCCC1=CC2=CC(=O)C(C)(OC(=O)CC)C(=O)C2=CN1C(CO)CO (centres undefined)
inactive: all assays above

CC[C@H](C)[C@@H](NC(=O)O[C@@H]1C(=O)c2cc(Br)ccc2O[C@H]1c1cccc(OC)c1)C(=O)OC
inactive: all assays above

CC1(OC(=O)CCc2ccccc2)C(=O)C=C2C=C(c3ccc(C#N)cc3)N(C3CC3)C=C2C1=O (centres undefined)
inactive: all assays above

COC(=O)C1=C(C(=O)OC)[C@@H]2Nc3ccccc3[C@@]23C[C@@H](C(=O)OC)N(C(C)=O)C3=N1
inactive: all assays above

C[C@H]1Cc2c(COc3ccccc3)nc3c(c2CO1)CN(C(=O)Nc1cccc(C#N)c1)CC3
inactive: all assays above

COC(=O)C1=C(C(=O)OC)[C@@H]2N(C)c3ccc(OC)cc3[C@@]23C[C@@H](C(=O)OC)N=C3N1
inactive: all assays above

COC(=O)CCCC1=CC2=C(c3ccccc3)C(=O)C(C)(OC(=O)C3CCCC3)C(=O)C2=CN1CCc1ccccn1 (centres undefined)
inactive: all assays above

C=CCN1C=C2C(=O)C(C)(OC(=O)C3CCCC3)C(=O)C(c3ccccc3)=C2C=C1CCCC(=O)OC (centres undefined)
inactive: all assays above

CCN(CC)CCCN1C=C2C(=O)C(C)(OC(=O)C3CCCC3)C(=O)C(c3ccccc3)=C2C=C1CCCC(=O)OC (centres undefined)
inactive: all assays above

COC(=O)[C@H](Cc1ccccc1)NC(=O)O[C@@H]1C(=O)c2cc(OC)ccc2O[C@H]1c1cccc(OC)c1
inactive: all assays above

CC1(OC(=O)c2ccc(Cl)nc2)C(=O)C=C2C=C(C3CC3)OC=C2C1=O (centres undefined)
inactive: all assays above

COC(=O)[C@@H]1[C@H](CCc2ccccc2)NC(=O)N(Cc2ccccc2)[C@H]1C
inactive: all assays above

CC#CCN1C(=O)N[C@@H](c2ccccc2)C(C(=O)OC)=C1C
inactive: all assays above

CCN1C(=O)N[C@@H](c2ccccc2)[C@H](C(C)=O)[C@H]1C
inactive: all assays above

C[C@H]1Cc2c(-c3ccccc3)nc3c(c2CO1)CN(C(=O)c1ccco1)CC3
inactive: all assays above

CC(C)C(=O)N[C@@H]1CCCN1C(=O)C=Cc1ccccc1
inactive: all assays above

CCCCC1=CC2=C(c3ccco3)C(=O)C(C)(OC(=O)c3ccc(OC)cc3)C(=O)C2=CN1CC(C)C (centres undefined)
inactive: all assays above

CCCCc1nc2c(c3c1C[C@H](C)OC3)CN(C(=O)C1CC1)CC2
inactive: all assays above

COC(=O)[C@@H]1[C@H](CCc2ccccc2)NC(=O)N(Cc2ccccc2)[C@@H]1C
inactive: all assays above

CCCCC1=CC2=C(c3ccco3)C(=O)C(C)(OC(=O)c3ccc(OC)cc3)C(=O)C2=CN1c1ccccc1 (centres undefined)
inactive: all assays above
